# Reference: PubChem BioAssay (NCI)
# This is part of a sample that, as a whole, favours compounds with a hit. Of some 83,000 tested, about 20% had one in any assay.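 In brief: 96-well plates, 48 h treatment, single concentration, percent growth endpoint.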 The source made the active and inactive calls.
# System: NCI-H322M lung
# Assay: NCI-60 one-dose screen, 48 h (100 = growth as untreated, 0 = no growth, -100 = all killed)
# Conditions: 10 µM
# Procedure: Growth inhibition of the NCI-H322M human Non-Small Cell Lung tumor cell line is measured as a screen for anti-cancer activity. Cells are grown in 96 well plates and exposed to the test compound for 48 hours. Compounds are tested at a single concentration, which is 10^-5 M for most compounds. The reported endpoint is percent growth (GI% or GIPRCNT), where numbers from 0 - 100% represent growth inhibition, and numbers from -100% - 0 represent cell death. For example, a value of 40 represents 60% growth inhibition. A value of 0 means no net growth occurred over the course of the experiment. A value of -40 indicates 40% of cells at the beginning of the experiment died by the end of the experiment. A value of -100 means all cells are dead at the end of the experiment.
# NCI-60 Human Tumor Cell Lines Screen was performed using the standard one-dose NCI protocol, which is described in more detail at https://dtp.cancer.gov/discovery_development/nci-60/default.htm.
# Compounds with GIPRCNT values below 10 were considered active. Activity score was based on GIPRCNT using the following formula: […]
# Score is 0 for GIPRCNT values of 100 or above, 50 for GIPRCNT values of 0, and 100 for GIPRCNT values of -100.
row,SMILES,growth
1,CC1=C2C(=C[C@@](C)(CO)[C@@H]2O)/C(=N\N)[C@](C)(O)C12CC2,-11.9% (active)
2,Cc1ccc2nc(-c3ccc(-c4nnc(SCC(=O)Nc5ccc(Br)cc5)o4)cc3)[nH]c2c1,80.7% (inactive)
3,O=C(Nc1cccc([N+](=O)[O-])c1)Nc1cccc([N+](=O)[O-])c1,89.2% (inactive)
4,O=C(CSc1nnc(-c2ccc3nc(-c4ccc(Cl)cc4)[nH]c3c2)o1)Nc1ccc(Cl)cc1,-66.5% (active)
5,CCCn1c(=O)c2[nH]c(-c3ccc(OCc4nc5ccc(C)cc5[nH]4)cc3)nc2n(CCC)c1=O,40.3% (inactive)
6,COc1ccc(-c2ccc(/C=N/NC(=O)c3[nH]c4ccc(Br)cc4c3-c3ccccc3)o2)cc1,70.4% (inactive)
7,COc1cc(/C=C/C(=O)c2ccc(S(=O)(=O)NCCNc3nc(Nc4ccc(F)cc4)nc(N(C)C)n3)cc2)cc(OC)c1OC,58.7% (inactive)
8,COc1ccc(C(=O)/C=C/c2ccc(Cl)c(C(F)(F)F)c2)cc1S(N)(=O)=O,-100% (active)
9,O=C(Cn1cc(CSc2nnc3oc4ccccc4n23)nn1)Nc1cccc(Cl)c1,84.1% (inactive)
10,COc1ccc(NC(=O)CSc2nnc(-c3ccc4nc(-c5ccc(Cl)cc5)[nH]c4c3)o2)cc1,45.8% (inactive)
11,O=C(NCCCCCCCCCC[P+](c1ccccc1)(c1ccccc1)c1ccccc1)c1ccc(-n2nc(-c3ccccc3O)nc2-c2ccccc2O)cc1,-91.1% (active)
12,Cn1cc(-c2cc(N)n3nc(-c4c[nH]c5ccc(Br)cc45)cc3n2)c2cccnc21,-42% (active)
13,CS(=O)(=O)Nc1ccc(-c2ccc3c(c2)ncn3-c2ccc(NC(=O)Nc3ccc(Cl)c(C(F)(F)F)c3)cc2)cc1,-42.9% (active)
14,COc1cccc(-c2ccc(/C=N/NC(=O)c3[nH]c4ccc(Br)cc4c3-c3ccccc3)o2)c1,45.7% (inactive)
15,Cc1ccc2nc(COc3ccc(C(=O)NNC(=S)NCCc4ccccc4)cc3)[nH]c2c1,51.7% (inactive)
16,COc1ccc(CN2[C@@H](C(=O)NCc3ccc(C(=O)NO)cc3)Cc3c([nH]c4ccccc34)[C@@H]2C)cc1,30.5% (inactive)
17,CCOC(=O)N/C(=C1/OCCN1C)[P+](c1ccccc1)(c1ccccc1)c1ccccc1,89.9% (inactive)
18,OCCCNc1oc(-c2ccccc2)nc1[P+](c1ccccc1)(c1ccccc1)c1ccccc1,31.9% (inactive)
19,CCCCSc1nc(Nc2ccc(/C(C)=N/NC(N)=S)cc2)c(C#N)c(-c2ccc(OC)cc2)n1,74.8% (inactive)
20,CCN1CCN(c2ccc(NC(=O)Nc3ccc4c(c3F)CCN4c3ccnc(C(=O)NC)c3)cc2C(F)(F)F)CC1,90.5% (inactive)

row,SMILES,growth
1,O=C(NO)c1ccc(-c2nc3ccc4[nH]ncc4c3c3c2CCCC3)cc1,-1.64% (active)
2,COc1ccc(N2N=C(c3ccc4c(c3)OCCO4)CC2c2cccc(NC(=O)CCCNS(=O)(=O)c3ccc(F)cc3)c2)cc1 (stereo not given),75% (inactive)
3,COc1cnc2c(c1)C(=O)c1c-2n(CCCNCCO)c(=O)c2cc(OC)c(OC)cc12,30.9% (inactive)
4,Cn1cc(-c2cc(N)n3nc(-c4c[nH]c5ccc(Br)cc45)cc3n2)c2cc(Br)cnc21,11.7% (inactive)
5,Cc1ccc(-c2nc(Nc3ccc(C)c(S(N)(=O)=O)c3)c3ccccc3n2)cc1,79.7% (inactive)
6,CO[C@@H]1CSS[C@H]1Cn1nc(-c2ccc(Oc3ccccc3)cc2)c2c(N)ncnc21,76.4% (inactive)
7,COc1cc(C2CC(c3ccc(C)cc3)=Nc3c(N)nc(N)nc3N2)ccc1Oc1nc(Nc2ccc(F)cc2)nc(N(C)C)n1 (stereo not given),86.6% (inactive)
8,CCOC(=O)c1sc(N/N=C(\C)c2ccc3c(c2)Nc2ccccc2S3)nc1C,45.2% (inactive)
9,Cc1nc(Nc2nc(C)c3ccc(OCCN4CCOCC4)cc3n2)[nH]c(=O)c1C,-10.8% (active)
10,O=C(Cc1ccc2c(c1)CN(C1CCC(=O)NC1=O)C2=O)NCc1cccc2ccccc12 (stereo not given),-4.15% (active)
11,O=C(CNc1nc(-c2ccccc2)cs1)Nc1cccc([N+](=O)[O-])c1,-71.4% (active)
12,CCN(CC)CCOc1ccc(C(=C(C)c2ccccc2)c2ccc(OCCN(CC)CC)cc2)cc1,31.1% (inactive)
13,COc1cc(/C=C/C(=O)c2ccc(NC(=O)CSc3nnc(-c4c[nH]c5ccccc45)n3-c3ccccc3)cc2)cc(OC)c1OC,90.5% (inactive)
14,O=C(Nc1ccc(OCc2ccccc2)cc1)Nc1ccc(Cl)c(C(F)(F)F)c1,7% (active)
15,N#Cc1c(NC(=O)c2ccc(C(F)(F)F)c(Cl)c2)sc2c1CCC(=O)C2,39.7% (inactive)
16,O=C(Cn1nc(-c2ccccc2)ccc1=O)NNC(=S)NC1CCCCC1,99.6% (inactive)
17,O=c1[nH]c2ccc(Cl)cc2cc1CSc1ccc(Nc2nccc(-c3ccc4ccccc4c3)n2)cc1,95.5% (inactive)
18,CN1CCN(c2ccc(Nc3nc(N4CCN(S(=O)(=O)c5ccc(F)cc5)CC4)c4sccc4n3)cc2)CC1,-88% (active)
19,Cc1ccc(-c2cc(-c3cc4ccccc4nc3Cl)[nH]c(=S)n2)cc1,81.7% (inactive)
20,COc1ccc(CN2[C@H](C(=O)NCc3ccc(C(=O)NO)cc3)Cc3c([nH]c4ccccc34)[C@H]2C2CC2)cc1,59.4% (inactive)
